In PubChem BioAssay:
Inconclusive results are not listed. Active and inactive are the calls of the source. Unless noted, the limit is not given here; nearly all actives have AC50 up to about 26 µM.

Assay: NPC library primary testing for decreased DLD-1 cell viability via CellTiter-Glo (AID 1117346;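 active = compounds that lower survival of DLD-1 colon cancer cells in the luminescence readout, no cutoff given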)
Settings: DLD-1 viability, CellTiter-Glo luminescence; at 20 µM (top of the series)
In the case of `C[C@]12CCC(=O)C=C1[C@@H]1C[C@@H]1[C@H]1[C@@H]3[C@@H]4C[C@@H]4[C@@]4(CCC(=O)O4)[C@@]3(C)CC[C@@H]12`, the viability decrease (inhibition) is reported as 3.1% (inactive). For `CCC1=C[C@@H]2CN(C1)Cc1c([nH]c3ccccc13)[C@@](C(=O)OC)(c1cc3c(cc1OC)N(C)[C@H]1[C@@](O)(C(=O)OC)[C@H](OC(C)=O)[C@]4(CC)C=CCN5CC[C@]31[C@@H]54)C2`, the viability decrease (inhibition) was 76.7% (active). With `CC1(C)CCC(C)(C)c2cc(NC(=O)c3ccc(C(=O)O)cc3)ccc21` the viability decrease (inhibition) was 43.1% (inactive). In the case of `Cc1ccc(Nc2nccc(N(C)c3ccc4c(C)n(C)nc4c3)n2)cc1S(N)(=O)=O`, the viability decrease (inhibition) is reported as 14.5% (inactive). For `Clc1ccc(C(Cn2ccnc2)OCc2ccc(Sc3ccccc3)cc2)c(Cl)c1` (configuration not stated), the viability decrease (inhibition) was 101% (active). In the case of `CNC(=O)c1ccccc1Sc1ccc2c(/C=C/c3ccccn3)n[nH]c2c1`, the viability decrease (inhibition) is reported as 56.9% (active). For `CCOC(=O)c1ccc(C#Cc2ccc3c(c2)C(C)(C)CCS3)nc1`, the viability decrease (inhibition) was 98.1% (active). For `CC(=O)OCC(=O)[C@@]12N=C(C)O[C@@H]1C[C@H]1[C@@H]3CCC4=CC(=O)C=C[C@]4(C)[C@H]3[C@@H](O)C[C@@]12C`, the viability decrease (inhibition) was -6.8% (inactive). With `O=P(O)(O)C(O)(Cn1ccnc1)P(=O)(O)O` the viability decrease (inhibition) was 17.2% (inactive). With `O=c1cc(O)c(Cl)c[nH]1` the viability decrease (inhibition) was 12.9% (inactive). In the case of `Clc1ccc(C(Cn2ccnc2)OCc2c(Cl)cccc2Cl)c(Cl)c1` (configuration not stated), the viability decrease (inhibition) is reported as 101% (active). In the case of `CC(C)(C)C(=O)Oc1ccc(S(=O)(=O)Nc2ccccc2C(=O)NCC(=O)O)cc1`, the viability decrease (inhibition) is reported as 3.4% (inactive). With `N[C@@H](Cc1c[nH]c2ccc(O)cc12)C(=O)O` the viability decrease (inhibition) was -5.7% (inactive). In the case of `O=C(Nc1ccc(S(=O)(=O)N2CCOCC2)cc1)c1cc(Cl)ccc1NS(=O)(=O)c1ccc(Cl)s1`, the viability decrease (inhibition) is reported as 101% (active). For `CCCCN(CCCC)CC(O)c1cc(Cl)cc2c1-c1ccc(Cl)cc1/C2=C/c1ccc(Cl)cc1` (configuration not stated), the viability decrease (inhibition) was 14.9% (inactive). With `N#Cc1c(N(CC(=O)O)CC(=O)O)sc(C(=O)O)c1CC(=O)O` the viability decrease (inhibition) was -13.8% (inactive). In the case of `N=C(N)c1ccc2cc(OC(=O)c3ccc(N=C(N)N)cc3)ccc2c1`, the viability decrease (inhibition) is reported as 1.2% (inactive). With `COC(c1ccccc1)(c1ccccc1)[C@H](Oc1nc(C)cc(C)n1)C(=O)O` the viability decrease (inhibition) was -0.4% (inactive). With `NC(=O)c1ncn([C@@H]2O[C@H](CO)[C@@H](O)[C@H]2O)c1N` the viability decrease (inhibition) was -22.4% (inactive). For `c1cnc2cc3c(cc2n1)C1CNCC3C1`, the viability decrease (inhibition) was -12.7% (inactive). For `CC(C(=O)O)c1ccc2c(c1)CC(=O)c1ccccc1S2` (configuration not stated), the viability decrease (inhibition) was 7.9% (inactive). For `CN(C)C(=O)COC(=O)Cc1ccc(OC(=O)c2ccc(N=C(N)N)cc2)cc1`, the viability decrease (inhibition) was 4.3% (inactive). With `CCCCc1oc2ccc(NS(C)(=O)=O)cc2c1C(=O)c1ccc(OCCCN(CCCC)CCCC)cc1` the viability decrease (inhibition) was 101% (active). With `CC(C)C[C@H](NC(=O)[C@H](CCc1ccccc1)NC(=O)CN1CCOCC1)C(=O)N[C@@H](Cc1ccccc1)C(=O)N[C@@H](CC(C)C)C(=O)[C@@]1(C)CO1` the viability decrease (inhibition) was 101% (active).

Assay: viability loss in pontine glioma line – cell-based, SU-DIPG-XVII, MIPE5.0, CellTiter-Glo, qHTS, dose response (AID 1347060);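 as to AC50: cells exposed to compound for 48 hours before viability readout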
Settings: CellTiter-Glo ATP luminescence
In the case of `O=C(O)c1ccc(-n2nc(-c3ccccc3O)nc2-c2ccccc2O)cc1`, the AC50 is reported as 16.6 µM (active). In the case of `COc1ccc(-c2ccc3cc(C(=O)O)ccc3c2)cc1C12CC3CC(CC(C3)C1)C2`, the AC50 is reported as 3.32 µM (active). For `COCCCN1CCC(NC(=O)c2cc(Cl)c(N)c3c2OCC3)CC1`, the outcome was “inactive”. In the case of `CCOC(=O)c1c(C)n(C)c2ccc(O)cc12`, the outcome is reported as “inactive”. For `NCCCC(N)(C(=O)O)C(F)F` (configuration not stated), the outcome was “inactive”. For `CN1CCCN=C1/C=C/c1cccs1`, the outcome was “inactive”. For `O=[N+]([O-])c1cncn1CCN1CCOCC1`, the outcome was “inactive”. With `C=CC(=O)Nc1cc2c(Nc3ccc(F)c(Cl)c3)ncnc2cc1OCCCN1CCOCC1` the AC50 was 6.61 µM (active). For `Cc1ccc(C(=O)c2cc(O)c(O)c([N+](=O)[O-])c2)cc1`, the outcome was “inactive”. With `Cc1nnc(C(=O)NC(C)(C)c2nc(C(=O)NCc3ccc(F)cc3)c(O)c(=O)n2C)o1` the outcome was “inactive”. In the case of `Cc1ccccc1C(=O)Nc1ccc(C(=O)N2CCCC(O)c3cc(Cl)ccc32)c(C)c1` (configuration not stated), the outcome is reported as “inactive”. In the case of `Cc1cc2c(cc1CC(=O)c1sccc1S(=O)(=O)Nc1onc(C)c1Cl)OCO2`, the outcome is reported as “inactive”. With `C[C@]12CCC(=O)C=C1[C@@H]1C[C@@H]1[C@H]1[C@@H]3[C@@H]4C[C@@H]4[C@@]4(CCC(=O)O4)[C@@]3(C)CC[C@@H]12` the outcome was “inactive”. In the case of `CCC1=C[C@@H]2CN(C1)Cc1c([nH]c3ccccc13)[C@@](C(=O)OC)(c1cc3c(cc1OC)N(C)[C@H]1[C@@](O)(C(=O)OC)[C@H](OC(C)=O)[C@]4(CC)C=CCN5CC[C@]31[C@@H]54)C2`, the AC50 is reported as 0.204 µM (active). With `CC1(C)CCC(C)(C)c2cc(NC(=O)c3ccc(C(=O)O)cc3)ccc21` the outcome was “inactive”. With `Cc1ccc(Nc2nccc(N(C)c3ccc4c(C)n(C)nc4c3)n2)cc1S(N)(=O)=O` the AC50 was 3.32 µM (active). In the case of `Clc1ccc(C(Cn2ccnc2)OCc2ccc(Sc3ccccc3)cc2)c(Cl)c1` (configuration not stated), the AC50 is reported as 20.9 µM (active). With `CNC(=O)c1ccccc1Sc1ccc2c(/C=C/c3ccccn3)n[nH]c2c1` the AC50 was 1.32 µM (active). For `CCOC(=O)c1ccc(C#Cc2ccc3c(c2)C(C)(C)CCS3)nc1`, the AC50 was 26.3 µM (active). With `CC(=O)OCC(=O)[C@@]12N=C(C)O[C@@H]1C[C@H]1[C@@H]3CCC4=CC(=O)C=C[C@]4(C)[C@H]3[C@@H](O)C[C@@]12C` the outcome was “inactive”. With `O=P(O)(O)C(O)(Cn1ccnc1)P(=O)(O)O` the outcome was “inactive”. For `O=c1cc(O)c(Cl)c[nH]1`, the outcome was “inactive”. In the case of `Clc1ccc(C(Cn2ccnc2)OCc2c(Cl)cccc2Cl)c(Cl)c1` (configuration not stated), the AC50 is reported as 23.5 µM (active). For `CC(C)(C)C(=O)Oc1ccc(S(=O)(=O)Nc2ccccc2C(=O)NCC(=O)O)cc1`, the outcome was “inactive”. In the case of `N[C@@H](Cc1c[nH]c2ccc(O)cc12)C(=O)O`, the outcome is reported as “inactive”. For `O=C(Nc1ccc(S(=O)(=O)N2CCOCC2)cc1)c1cc(Cl)ccc1NS(=O)(=O)c1ccc(Cl)s1`, the outcome was “inactive”. For `N#Cc1c(N(CC(=O)O)CC(=O)O)sc(C(=O)O)c1CC(=O)O`, the outcome was “inactive”. With `NC(=O)c1ncn([C@@H]2O[C@H](CO)[C@@H](O)[C@H]2O)c1N` the outcome was “inactive”. With `c1cnc2cc3c(cc2n1)C1CNCC3C1` the outcome was “inactive”. In the case of `CC(C(=O)O)c1ccc2c(c1)CC(=O)c1ccccc1S2` (configuration not stated), the outcome is reported as “inactive”. For `CN(C)C(=O)COC(=O)Cc1ccc(OC(=O)c2ccc(N=C(N)N)cc2)cc1`, the outcome was “inactive”. For `CCCCc1oc2ccc(NS(C)(=O)=O)cc2c1C(=O)c1ccc(OCCCN(CCCC)CCCC)cc1`, the AC50 was 13.2 µM (active). In the case of `CC(C)C[C@H](NC(=O)[C@H](CCc1ccccc1)NC(=O)CN1CCOCC1)C(=O)N[C@@H](Cc1ccccc1)C(=O)N[C@@H](CC(C)C)C(=O)[C@@]1(C)CO1`, the AC50 is reported as 0.0148 µM (active).
